# Test results as given in PubChem BioAssay AID651699 (Sanford-Burnham Center for Chemical Genomics, 2012).
# The campaign covered roughly 360,000 compounds. About 2,100 (0.58%) were called active. Rule as the data show it: active = inhibition above about 36%; inactive = the rest. The list comes from a sample in which actives are over-represented; it also holds similar structures and randomly drawn compounds.
# Molecular target: NEDD8-conjugating enzyme Ubc12 (Homo sapiens) + NEDD8-activating enzyme E1 regulatory subunit (Homo sapiens) (UniProt P61081+Q13564)
# Assay: NEDD8 transfer onto cullin, blockade – biochemical, TR-FRET, uHTS, NAE and Ubc12, primary screen (AID 651699)
# Details: TR-FRET cullin neddylation, at 25 µM, active compounds read high
# NEDD8-conjugating enzyme Ubc12 (Homo sapiens) + NEDD8-activating enzyme E1 regulatory subunit (Homo sapiens), sequence (P61081 whole entry, looked up): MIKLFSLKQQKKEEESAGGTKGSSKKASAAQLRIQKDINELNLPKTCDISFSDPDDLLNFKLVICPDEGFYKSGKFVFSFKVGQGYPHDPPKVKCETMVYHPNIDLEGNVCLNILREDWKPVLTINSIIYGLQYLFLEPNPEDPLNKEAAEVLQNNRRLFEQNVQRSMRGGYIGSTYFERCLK
# NEDD8-conjugating enzyme Ubc12 (Homo sapiens) + NEDD8-activating enzyme E1 regulatory subunit (Homo sapiens), sequence (Q13564 whole entry, looked up): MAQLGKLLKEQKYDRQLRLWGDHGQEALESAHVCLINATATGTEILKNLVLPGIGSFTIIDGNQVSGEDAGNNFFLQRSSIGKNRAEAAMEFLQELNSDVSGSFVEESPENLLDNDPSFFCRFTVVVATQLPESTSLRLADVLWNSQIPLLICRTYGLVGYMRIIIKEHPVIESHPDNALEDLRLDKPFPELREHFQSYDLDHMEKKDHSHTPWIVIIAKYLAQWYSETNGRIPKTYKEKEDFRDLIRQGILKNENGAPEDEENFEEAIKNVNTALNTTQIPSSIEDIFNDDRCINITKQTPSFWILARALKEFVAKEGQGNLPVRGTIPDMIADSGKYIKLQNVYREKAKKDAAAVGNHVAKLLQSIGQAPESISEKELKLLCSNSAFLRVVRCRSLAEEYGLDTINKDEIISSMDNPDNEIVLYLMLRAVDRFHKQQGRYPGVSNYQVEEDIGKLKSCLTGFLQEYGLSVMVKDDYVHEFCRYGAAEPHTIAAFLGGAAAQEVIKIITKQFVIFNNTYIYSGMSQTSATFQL
row,SMILES,inhibition
1,CCOc1ccc(NS(=O)(=O)c2ccc(C)c(C(N)=O)c2)cc1,-4.92% (inactive)
2,Cn1c(=O)c(C(=O)Nc2ncccn2)c(O)c2ccccc21,27.6% (inactive)
3,COc1ccc(Cl)cc1NC(=O)CN(C)C(=O)c1ccc2n[nH]nc2c1,7.09% (inactive)
4,COc1ccccc1/C=C/C(=O)NC(=S)N1CCOCC1,-10.5% (inactive)
5,CC(=O)Nc1nc(C)c(-c2csc(Nc3ccc(S(N)(=O)=O)cc3)n2)s1,77% (active)
6,CCCn1nc(NS(=O)(=O)c2ccc(F)cc2)c2cc3ccccc3nc21,-5.34% (inactive)
7,CC(=O)N1c2ccc(S(=O)(=O)N(C)CC(=O)N(C)Cc3ccccc3)cc2CC1C (stereo not given),1.96% (inactive)
8,O=C(NCc1cccc(Cl)c1)C1CCN(c2nnc(N3CCCC3=O)s2)CC1,9.68% (inactive)
9,CNC(=S)NNC(=O)c1oc2nc(-c3ccccc3)cc(-c3ccco3)c2c1N,29.8% (inactive)
10,COc1ccc(CC(N)c2csc(NC(=O)NC(c3ccccc3)c3ccccc3)n2)cc1 (stereo not given),-1.83% (inactive)
11,NC(=O)C1(N2CCCCC2)CCN(C(=O)c2ccc(C#Cc3ccccc3)o2)CC1,-13.2% (inactive)
12,COC(=O)c1ccc2nc(-c3ccc(Cl)cc3)c(Cc3cccc(F)c3)n2c1,25.5% (inactive)
13,O=C(O)CCc1nc2cc(Cl)ccc2n(Cc2ccccc2)c1=O,9.12% (inactive)
14,COc1ccc(C2C(C(C)=O)=C(O)C(=O)N2CCc2c[nH]c3ccccc23)cc1 (stereo not given),-15.3% (inactive)
15,O=C(CNC(=O)c1cccnc1)N/N=C/c1cc(Br)c(O)c(Br)c1,5.12% (inactive)
16,COc1cc(C2NC(=O)NC(c3ccccc3)=C2C(C)=O)c(Br)cc1OCC(N)=O (stereo not given),9.92% (inactive)
17,CCOC(=O)c1cc(C(=O)Nc2ccc(S(=O)(=O)Nc3ccc(OC)cc3)cc2)nn1C,-1.03% (inactive)
18,NC(=O)C1(C(N)=O)OC1c1ccc(Cl)cc1Cl (stereo not given),-3.19% (inactive)
19,CC(C)CN(C(=O)COC(=O)c1ccc(Cl)c(N)c1)c1c(N)n(Cc2ccccc2)c(=O)[nH]c1=O,30.6% (inactive)
20,N#Cc1ccc(/C=C2\CCn3c2nc2cc(C(=O)O)ccc2c3=O)cc1,63.7% (active)
21,Cc1ccc(-c2cc(C(=O)N/N=C/C=C/c3ccccc3)n[nH]2)o1,-6.17% (inactive)
22,Cc1cc(C)cc(NC(=S)NCCCN2CCOCC2)c1,0.98% (inactive)

row,SMILES,inhibition
1,O=C(CCc1nnc(Cc2ccc3c(c2)OCO3)o1)NCCc1ccccc1Cl,-1.6% (inactive)
2,c1ccc(-c2[nH]ncc2-c2nc3ccccc3[nH]2)cc1,44.3% (active)
3,CC[C@]12c3[nH]c4ccc(Cl)cc4c3CCN1C(=O)[C@@H](CC(=O)NCCCOC)C[C@@H]2C(=O)N1CCN(C(=O)c2ccco2)CC1,3.68% (inactive)
4,C=CCOC(=O)C1=C(C)N=C2SCCC(=O)N2C1/C=C/c1ccccc1OC (stereo not given),-7.53% (inactive)
5,Cc1c(C2=CCN(S(=O)(=O)c3ccc(Cl)cc3)CC2)c2ccccc2n1C,-207% (inactive)
6,CCC(C)c1ccc(NC(=S)NCc2ccccn2)cc1 (stereo not given),3.21% (inactive)
7,CC(C)(C)OC(=O)C[C@@H]1C/C=C\C[C@@H](CC(=O)N[C@H](CO)Cc2ccccc2)C(=O)NCCOC1=O,-4.28% (inactive)
8,O=C(c1cc2ccccc2s1)N1CCN(c2ccccn2)CC1,-7.27% (inactive)
9,COc1cc2c(cc1NC(=O)COC(=O)/C=C/c1ccccc1)oc1ccccc12,29.1% (inactive)
10,CCN(CC(=O)NCc1cccs1)c1nnnn1-c1ccccc1,0.19% (inactive)
11,Cc1ccc(C2=NN(C(=O)COc3ncnc4ccccc34)C(c3ccco3)C2)cc1 (stereo not given),-119% (inactive)
12,Cc1ccc(-n2ncc3c(Nc4cccc(C(=O)O)c4)ncnc32)cc1,38.5% (active)
13,COc1ccc([N+](=O)[O-])cc1C1NN=C(c2cccc3ccccc23)S1 (stereo not given),-3.56% (inactive)
14,O=c1c2c(nc3cc(-c4cccc(Cl)c4)[nH]n13)CCCC2,40.3% (active)
15,Cc1cc(C)c(C)c(S(=O)(=O)N2CCN(C(=O)c3ccc4c(=O)n5c(nc4c3)CCC5)CC2)c1C,20.1% (inactive)
16,Cc1ccc(CSCC(=O)N(C)CC(=O)Nc2ccc(C)cc2)cc1,5.66% (inactive)
17,CCO[C@H]1OC(C(=O)NCc2ccccc2)=C[C@@H](c2coc3ccccc3c2=O)[C@@H]1CCCO,-9.63% (inactive)
18,COC(=O)C1=CN(Cc2ccc(OC)cc2)C=C(C(=O)OC)C1c1ccc(O)c(OC)c1,40.7% (active)
19,Cc1ccc(NC(=O)CN(C)C(=O)COC(=O)c2nccnc2N)cc1,57.4% (active)
20,CN(Cc1nc2ccccc2c(=O)[nH]1)Cc1cc(=O)oc2ccc3ccccc3c12,10.8% (inactive)
21,CC(=O)NC1CCN(CC(=O)Nc2nccs2)CC1,-3.21% (inactive)
22,CCCn1c(=O)c(-c2ccccc2)c(O)c2ccccc21,44.3% (active)

row,SMILES,inhibition
1,CCOC(=O)c1cc(C(C)C)sc1NC(=O)COC(=O)c1nccnc1N,45.2% (active)
2,COCCNC(=O)CN(Cc1ccco1)C(=O)CCC(=O)Nc1nccs1,0.84% (inactive)
3,O=C(CN1C(=O)CC(c2ccccc2)=Nc2ccccc21)NC1CCCCC1,-13.9% (inactive)
4,COC(=O)c1noc(C)c1-c1ccnn1C(=O)c1ccc(Cl)cc1,-11.9% (inactive)
5,COc1ccc(N(CC(=O)N/N=C/c2cccs2)S(=O)(=O)c2ccc(OC)c(OC)c2)cc1,-15.8% (inactive)
6,COc1cccc(C2CC(c3cccs3)=NN2C(=O)CSC2=NCCS2)c1OC (stereo not given),47.3% (active)
7,O=C1OC(Cc2ccccc2)C(c2ccccc2)C1=O (stereo not given),-10.9% (inactive)
8,O=C(NC(=S)Nc1ccc(Cl)c(C(=O)O)c1)c1cncc(Br)c1,-4.06% (inactive)
9,COc1ccc(-n2cc(CN(C)Cc3n[nH]c(=O)[nH]3)c(-c3cccc(F)c3)n2)cc1,47.7% (active)
10,CC(=O)NCCc1ccc(S(=O)(=O)Nc2ccc(C)c(S(=O)(=O)N3CCOCC3)c2)cc1,0.16% (inactive)
11,COc1ccc(CCN2C(=O)C3CC=C(C)CC3C2=O)cc1OC (stereo not given),1.1% (inactive)
12,CCSC1=NCCN1S(=O)(=O)c1ccc(F)cc1,8.82% (inactive)
13,NNC(=O)c1oc2nc(-c3ccccc3)cc(-c3ccco3)c2c1N,51.2% (active)
14,NC(=O)Cn1cc(/C=N\NS(=O)(=O)c2ccccc2)c2ccccc21,-17.8% (inactive)
15,Cc1ccc(O)c(NC(=O)c2cc(-c3ccco3)on2)c1,5.21% (inactive)
16,COc1ccccc1N(C)S(=O)(=O)c1ccc(Cl)c(C(=O)Nc2ccncc2)c1,13.9% (inactive)
17,O=C(Nc1c(Br)cc2c(c1Br)Cc1ccccc1-2)C(F)(F)F,-31.9% (inactive)
18,COc1ccc(NC(=O)C2=NNC(=O)CC2)cc1S(=O)(=O)N1CCCCC1,-1.74% (inactive)
19,CC1=CC(C)(C)N(C(=O)CSc2nnc(-c3ccccc3)o2)c2ccc(C)cc21,-0.38% (inactive)
20,CSc1nc2nc3c(c(=O)n2[nH]1)CCC3,-7.01% (inactive)
21,CC1CCC2CCCCC2N1C(=O)c1cc([N+](=O)[O-])cc([N+](=O)[O-])c1 (stereo not given),-35.2% (inactive)
